TbREL1 primary: TbREL1 RNA ligase inhibitors, primary screen, biochemical, FRET fluorescence. inhibition, % at 9.66 µM. 89,000 compounds, 0.49% hits. AID 1117264, 2014. RNA-editing ligase 1, mitochondrial (Trypanosoma brucei brucei), P86926. TbREL1 RNA ligation;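 active means inhibition above the mean inhibition across all screened compounds plus 3 SD, cut at about 11% in these data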
Target sequence (P86926 whole entry, looked up): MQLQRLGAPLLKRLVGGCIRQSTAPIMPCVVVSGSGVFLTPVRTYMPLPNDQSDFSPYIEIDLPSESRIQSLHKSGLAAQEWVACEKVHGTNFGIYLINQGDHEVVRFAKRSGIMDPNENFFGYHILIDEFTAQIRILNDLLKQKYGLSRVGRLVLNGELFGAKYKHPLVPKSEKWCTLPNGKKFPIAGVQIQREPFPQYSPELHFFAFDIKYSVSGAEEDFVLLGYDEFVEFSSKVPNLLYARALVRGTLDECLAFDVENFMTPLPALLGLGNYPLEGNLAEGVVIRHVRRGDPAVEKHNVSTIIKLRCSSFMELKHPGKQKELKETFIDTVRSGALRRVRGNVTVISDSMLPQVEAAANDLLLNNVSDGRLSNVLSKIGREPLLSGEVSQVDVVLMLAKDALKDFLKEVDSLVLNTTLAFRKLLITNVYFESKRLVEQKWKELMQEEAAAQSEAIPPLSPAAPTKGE
TbREL1 confirm: TbREL1 RNA ligase inhibitors, confirmation, biochemical, FRET fluorescence, triplicate; shares compounds with TbREL1 primary; TbREL1 RNA ligation; inhibition, % at 9.66 µM; 390 compounds, 37% hits;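 active means mean inhibition across replicates above a set limit taken from the earlier primary screen, cut at about 11% in these data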
Each line names hits and unclear results; the compound was inactive in the other large screens (follow-up assays come after a bar, where shown). The full list was thinned out, with hits kept by preference.

O=C(CSc1nnc(-c2ccccn2)n1-c1ccccc1)Nc1ccc(OCc2ccccc2)cc1	none
C#CCOCCOCCOCCNc1nc(N2CCN(C(=O)[C@H]([C@@H](C)CC)n3cc([C@@H](N)Cc4ccc(O)cc4)nn3)CC2)nc(N2CCN(C(=O)[C@H]([C@@H](C)CC)n3cc([C@@H](N)Cc4ccc(O)cc4)nn3)CC2)n1	none
CC(C)NCCOCCOc1ccc(Cl)cc1Br	none
COc1ccc(OC)c(-c2nnc(SCC(=O)N3CCOCC3)o2)c1	none
Cc1ccccc1NC(=O)C1CCCN1S(=O)(=O)c1cccnc1 (stereo not drawn)	none
Nc1ccc2c(S(=O)(=O)O)cccc2c1S(=O)(=O)O	none
NC(COCc1ccccc1)c1csc(Nc2ccc(C(F)(F)F)cn2)n1 (stereo not drawn)	none
O=C(CSc1nc2ccccc2nc1N1CCOCC1)N1CCN(c2cccc(C(F)(F)F)c2)CC1	none
COP1(=O)CCOCC[C@H](CC(C)C)NC(=O)[C@H](CC(C)C)N1 (stereo partly drawn)	none
O=C(NCc1ccccc1)C(c1ccco1)N1CCN(CCN2CCOCC2)CC1 (stereo not drawn)	none
CN1CCC(N[C@@H](Cc2c[nH]c3ccccc23)C(=O)NCC(c2ccccc2)c2ccccc2)(C(=O)NC2CCCCC2)CC1	none
O=C(Cn1c(-c2cncs2)nc2ccccc21)N1CCCCC1	none
c1ccc(SCc2cn3cccnc3n2)nc1	none
O=C(Nc1nnc(-c2ccc(Cl)cc2)o1)NC1CCCCC1	none
CCCCN(C)C(=O)c1ccc(Nc2nc(C(N)Cc3ccc(C(F)(F)F)cc3)cs2)nc1 (stereo not drawn)	TbREL1 primary 17 | TbREL1 confirm 13
COc1ccc(CN(CCN2CCOCC2)C(=O)c2ccccc2C)cc1OC	none
COc1ccc2nc(C)cc(NCc3cccc(C(F)(F)F)c3)c2c1	TbREL1 primary 13 | TbREL1 confirm 16
CCCOc1ccc(N)cc1N	TbREL1 primary 12 | TbREL1 confirm inactive
CCCCC(=O)N[C@H]1CC[C@@]23CCCN2C(=O)CCC[C@H]3[C@H]1CCC	none
O=C(/C=C\c1ccccc1[N+](=O)[O-])Nc1ccccc1	TbREL1 primary 12 | TbREL1 confirm inactive
CCC[C@H]1[C@@H](OC(=O)NCc2ccc(C)cc2)CC[C@@]23CCCN2C(=O)CCC[C@@H]13	none
CN(C)CCCN(C(=O)c1ccc2c(c1)CCCC2)c1nc2cc3c(cc2s1)OCO3	none
Cc1ccccc1C1CCC2(CC1)CCN(CC[C@@H](O)c1ccccc1)C2=O (stereo partly drawn)	none
CCCCN(C)C(=O)CSc1nnc(-c2cc(OC)c(OC)c(OC)c2)o1	none
C[C@@H](NC(=O)Cn1cnc2c(OCc3ccccc3)ncnc21)c1cccc2ccccc12	none
O=C(CSc1nnc(-c2cccnc2)n1-c1ccc(Cl)cc1)Nc1ccccc1-c1ccccc1	none
CCC[C@H]1[C@@H](OC(=O)NCc2ccc(OC)cc2)CC[C@@]23CCCN2C(=O)CCC[C@@H]13	none
Cc1ccc(N(C)S(=O)(=O)c2c[nH]c3ccc([N+](=O)[O-])cc23)cc1	TbREL1 primary 14 | TbREL1 confirm inactive
Cc1ccc(-n2nnnc2SCC(=O)c2c(N)n(C3CC3)c(=O)[nH]c2=O)cc1	none
CCOCCCNC(=O)C1CCN(S(=O)(=O)c2cc3c(cc2Br)CCN3C(=O)CC)CC1	none
C[C@H]1C(=O)N2[C@@H](C[C@]3(c4c[nH]c5ccccc45)c4ccccc4N(S(=O)(=O)c4ccccc4)[C@H]23)C(=O)N1C	none
COc1ccc(C[C@H]2CN3C(=NC[C@H]3Cc3ccccc3)N2CCNC(=O)CCC2CCCCC2)cc1	TbREL1 primary 11 | TbREL1 confirm 19
COc1ccc(OCC(O)Cn2c(=N)n(Cc3ccccc3)c3ccccc32)cc1 (stereo not drawn)	none
COc1cccc(C2NC(=S)N(Cc3ccc(F)cc3)C(C)=C2C(C)=O)c1 (stereo not drawn)	none
Cc1ccc(S(=O)(=O)N2CC3(COC(C)(C)OC3)C[C@H]2CON2C(C)(C)CCCC2(C)C)cc1	none
COC(=O)c1sccc1NC(=O)c1cccc(OC)c1	TbREL1 primary 50 | TbREL1 confirm inactive
COc1cccc(Nc2cc(C)nc3ccccc23)c1	none
O=C(c1ccccc1)c1nnc(-c2ccccc2F)o1	none
C=CCCC(=O)N1CCC(C(=O)NCC2COc3ccccc3O2)CC1 (stereo not drawn)	none
CCCC1S/C(=N/N=C/c2ccco2)NC1=O (stereo not drawn)	none
O=C(NCc1ccc(Cl)cc1)C1CCCN(c2ncccn2)C1 (stereo not drawn)	none
CCc1ccccc1CNC(=O)C1CCC(CNS(=O)(=O)c2cccc3cccnc23)CC1 (stereo not drawn)	none
CCCC1CCC2(CC1)CCC2OC(=S)NCc1ccc(Cl)cc1 (stereo not drawn)	none
C=CCNCCOCCOc1ccc(Cl)cc1C(C)(C)C	TbREL1 primary 16 | TbREL1 confirm 19
COc1ccc(CNC(=O)O[C@H]2CC[C@@]34CCCN3C(=O)CCC[C@H]4[C@H]2C)cc1OC	none
Nc1cccc2cc(S(=O)(=O)O)ccc12	TbREL1 primary 26 | TbREL1 confirm inactive
Cc1cccc2sc(N(CCCN(C)C)C(=O)c3ccc(C(=O)c4ccccc4)cc3)nc12	none
CN1C2=N[C@@H](c3ccc4ccccc4c3)CC(=O)N2/C(=C\c2ccccc2)[C@H]1c1ccccc1	none
Nc1ccc(-c2nc3ccc(-c4nc5ccccc5o4)cc3[nH]2)cc1	none
COc1cc(OC)cc(-c2csc(N3CCC(C(N)=O)CC3)n2)c1	none
C[C@H]1COc2cc(Br)ccc2S(=O)(=O)N1Cc1cn(CC2CCCCC2)nn1	none
O=C(O)c1cc(C(=O)O)c(-c2ccccc2)c(C(=O)O)c1	none
CCCOC(=O)c1ccc(O)c(OC)c1	none
COCCN=C1N[C@@H](c2ccc(Br)cc2)C(C(=O)OC)=C(C)N1Cc1ccccc1	none
COC(=O)C1=C(C)N(Cc2ccc(Cl)cc2)C(=S)NC1c1cccc(Br)c1 (stereo not drawn)	none
CCCCCCCC(=O)N[C@H]1CC[C@@]23CCCN2C(=O)CCC[C@H]3[C@H]1CCC	none
CC(C)S(=O)(=O)N[C@@H]1c2cc3c(cc2[C@H](c2ccccc2)[C@H]1C)OCO3	none
COc1ccc(-c2nc(SC)n(S(=O)(=O)c3ccccc3)n2)cc1	none
CCC(CC)C(C(=O)NCc1ccccc1)N1CCN(CCN2CCOCC2)CC1 (stereo not drawn)	none
O=C(Cn1c(=O)oc2ccccc21)c1ccccc1	none
CCOC(=O)[C@]12CCCC3=C1N(CCC3)C(=O)[C@@H](CC(=O)N1CCN(C(=O)c3ccco3)CC1)C2	none
Nc1[nH]c(C(=O)c2ccccc2)c(-c2ccccn2)c1C(=O)c1c[nH]c2ccc(Br)cc12	none
CCn1c2ccccc2c2cc(NC(=O)COC(=O)c3ccc(F)cc3Cl)ccc21	none
COC(=O)C1=C(C)N(Cc2ccc(Cl)cc2)C(=S)NC1c1ccc(F)cc1 (stereo not drawn)	none
COC(=O)C1=C(C)N(Cc2ccccc2C(F)(F)F)C(=NCc2ccc3c(c2)OCO3)NC1c1cccc(F)c1 (stereo not drawn)	TbREL1 primary 13 | TbREL1 confirm 18
CN(C)c1cccc(-c2ccnc(N3CCC(C(N)=O)CC3)n2)c1	none
COCCN=C1N[C@@H](c2cccc(C(F)(F)F)c2)C(C(=O)OC)=C(C)N1Cc1ccccc1	TbREL1 primary 14 | TbREL1 confirm 18

High-throughput results: PubChem, The Scripps Research Institute Molecular Screening Center
